Screens from PubChem BioAssay.
In the library only some 21% were active in any assay of this set; here they are far more common.
ELG1 DNA repair: qHTS screen for small molecules that inhibit ELG1-dependent DNA repair in human embryonic kidney (HEK293T) cells expressing luciferase-tagged ELG1; Potency, µM (highest dose often 46.1 µM), most hits filed as inhibitors; hit rate 2.3% among 330,000; HEK293T ELG1-luciferase reporter, luminescence, 16 h; DNA damage induced by 5-fluorouridine; further: nearly all actives have a fitted effect of over 55% in size
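Quantitative HTS, concentration-response format. 2,000 cells/well co-treated with 5-fluorouridine and compound, 16 hr in 5% CO2 at 37 °C; ONE-Glo luminescence read after 30 min.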
RORgamma inh: qHTS for inhibitors of ROR gamma transcriptional activity; AID 2551, 2010; hit rate 5.4% among 310,000; Drosophila S2 Gal4-RORgamma UAS-luciferase reporter, 20 h; Potency, µM (titrated, usually from 53.6 µM), hits mostly inhibitors; further: nearly all actives have a fitted effect of over 60% in size
Target sequence (P51450 whole entry, looked up, the tested form may be a part): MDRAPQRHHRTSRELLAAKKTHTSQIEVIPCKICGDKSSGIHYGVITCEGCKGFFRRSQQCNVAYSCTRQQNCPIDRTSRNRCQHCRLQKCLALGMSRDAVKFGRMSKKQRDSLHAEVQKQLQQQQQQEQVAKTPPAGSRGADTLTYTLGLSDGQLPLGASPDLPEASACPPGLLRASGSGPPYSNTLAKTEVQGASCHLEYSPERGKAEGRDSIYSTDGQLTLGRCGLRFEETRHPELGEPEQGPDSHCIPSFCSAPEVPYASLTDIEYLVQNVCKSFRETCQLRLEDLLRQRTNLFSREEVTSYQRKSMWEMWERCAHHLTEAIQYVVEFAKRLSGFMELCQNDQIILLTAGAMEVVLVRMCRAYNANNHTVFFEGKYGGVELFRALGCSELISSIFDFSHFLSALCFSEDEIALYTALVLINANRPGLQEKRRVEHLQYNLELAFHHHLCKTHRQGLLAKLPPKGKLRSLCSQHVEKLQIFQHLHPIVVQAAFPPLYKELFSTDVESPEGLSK
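Stable Schneider cell line, Gal4 DNA-binding domain fused to ROR gamma, UAS-luciferase. Cmpd 1 hr RT → CuSO4 700 uM final → 20 hr RT → luciferase reagent 10 min → luminescence.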
TDP1 cell noCPT: qHTS for Inhibitors of human tyrosyl-DNA phosphodiesterase 1 (TDP1): qHTS in cells in absence of CPT; DT40 Tdp1-/- hTDP1 cells, no CPT, ATP luminescence, 48 h; Potency, µM (highest dose often 46.2 µM), most hits filed as inhibitors; hit rate 15% among 420,000; AID 686978, 2013; further: nearly all actives have a fitted effect of over 55% in size
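Cells were dispensed at 400 per well, compounds added by pin tool, plates incubated ≥48 hr at 37 °C, then CellTiter-Glo added for 30 min at room temperature before luminescence reading. Line: DT40 Tdp1-/- complemented with hTDP1; camptothecin omitted.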
TDP1 cell CPT: qHTS for Inhibitors of human tyrosyl-DNA phosphodiesterase 1 (TDP1): qHTS in cells in presence of CPT. chicken DT40 Tdp1-/-;hTDP1 cells + 20 nM CPT, ATP luminescence, 48 h. Potency, µM (top dose mostly 46.2 µM), usual class: inhibitors. hit rate 12% among 420,000. AID 686979, 2013; further: nearly all actives have a fitted effect of over 55% in size
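Chicken DT40 Tdp1-/- cells complemented with human TDP1, 400 cells/well, exposed to compounds plus 20 nM camptothecin for at least 48 h at 37 C; viability read as ATP content by CellTiter-Glo luminescence.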
IL-1B inflam inh: qHTS for Inhibitors of Inflammasome Signaling: IL-1-beta AlphaLISA Primary Screen; THP-1 LPS/ATP IL-1B secretion, AlphaLISA, 16 h; hits give low values; activity change, % at 57.5 µM; hit rate 4.7% among 360,000; AID 743279, 2014; in the data active means activity change below about -50%; inconclusive means mostly about -30% to -49%
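Secreted IL-1B measured by AlphaLISA bead assay after 16 h compound exposure of THP-1 cells; compounds (final up to 57.5 uM) added 1 h before LPS (250 ng/mL) and ATP (1.25 mM) stimulation; lower signal means less secretion.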
Gal4-VP16 FLuc: VP16 counterscreen qHTS for inhibitors of ROR gamma transcriptional activity | Drosophila S2 Gal4-VP16 UAS-luciferase, luminescence, 20 h | Potency, µM (highest dose often 53.6 µM), usual class: inhibitors | hit rate 3.5% among 310,000 | AID 2546, 2010;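 further: Gal4-VP16 expression switched on by copper sulfate through the metallothionein promoter; nearly all actives have a fitted effect of over 50% in size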
Numbers stand for hits; i = inactive; ? = inconclusive; nt = no result shown; [ ] = remark or other dose. Unless noted, the call rests on the fitted dose curve; in most records, active means well fitted curve in the direction sought with a large enough effect; inconclusive means small, poorly fitted or top-dose-only effect, or another doubt; inactive means no such curve, though single readings can be large; an effect the other way counts as inactive or inconclusive.

SMILES	ELG1 DNA repair	RORgamma inh	TDP1 cell noCPT	TDP1 cell CPT	IL-1B inflam inh	Gal4-VP16 FLuc
CCOc1ccc(-c2n[nH]c(C)c2Oc2ccc(OC)cc2)c(O)c1	i	2.2µM	10µM	21µM	i	5µM
O=C(COc1ccccc1Cl)NC(=S)Nc1cccc(NC(=O)c2ccccc2Cl)c1	i	i	i	i	i	i
C/C(=N/NC(=O)c1ccccn1)c1ccco1	?	10µM	?	?	i	?
CC(C)CN=CC1=C(O)c2ccccc2C1=O	?	i	i	i	i	i
N#Cc1cc(C(=O)c2cc(Cl)ccc2O)cn(CC2CCCO2)c1=O (stereo unspecified)	i	i	21µM	?	i	i
Cc1nn(-c2ccccc2)c(C)c1-c1cc(C(=O)N/N=C/c2ccc(O)cc2)[nH]n1	?	?	?	25.9µM	i	i
O=C(COc1ccccc1F)Nc1ccc(Cl)c(-c2nc3ccccc3[nH]2)c1	nt	nt	13µM	?	nt	nt
Cc1ccc(O)c(-c2cc(C(=O)Nc3ccc(S(=O)(=O)N4CC(C)OC(C)C4)cc3)[nH]n2)c1 (stereo unspecified)	8.2µM	?	23.1µM	25.9µM	-74.4	?
Cn1c(=O)c2c(nc(SCC(=O)Nc3ccccc3F)n2Cc2ccccc2F)n(C)c1=O	nt	nt	2.9µM	i	nt	nt
CCCn1nc(C(=O)Nc2nc(-c3ccccn3)cs2)c2ccccc2c1=O	7.3µM	nt	2.3µM	7.3µM	i	nt
Cn1c(-c2cccc([N+](=O)[O-])c2)cnc1NCc1cccc([N+](=O)[O-])c1	i	i	?	?	i	i
O=C(CCCCn1c(=O)c2ccccc2n(Cc2ccc(Cl)cc2)c1=O)NCc1ccco1	?	i	16µM	?	i	i
CC(C)COc1ccc(-c2cc(C(=O)NN)[nH]n2)cc1	?	13µM	?	?	i	?
COc1ccccc1-n1cnc(N)c1C(C)=O	i	i	i	i	i	i
Clc1ccc(-c2nc3ccccc3n2OCc2ccccc2)cc1	i	i	21µM	21µM	i	i
Cc1cccc(-n2cc[nH]c2=S)c1C	i	i	i	i	i	?
Cc1cc(C)c(NC(=O)CN2c3ccccc3S(=O)(=O)c3ccccc32)c(C)c1	nt	nt	i	i	nt	nt
CCN1CCN(S(=O)(=O)c2ccc(Cl)c(C(=O)Nc3cc(Cl)ccc3N3CCOCC3)c2)CC1	i	i	?	?	-62	i
O=C(Nc1cc(Cl)ccc1N1CCOCC1)c1ccc(Br)o1	?	?	i	i	i	?
CNC(=O)NNC(=O)c1nc(-c2ccccc2)c(C)o1	i	i	i	i	nt	i
Cc1nn2c(NCc3ccccn3)cc(C(C)C)nc2c1-c1ccccc1	?	0.0891µM	?	16.4µM	i	0.631µM
N/C(Cc1cccc2ccccc12)=N\OC(=O)c1ccccc1F	i	i	i	i	i	i
O=C1c2ccccc2-c2nc3ccccc3cc21	?	?	?	?	i	i
C#CCOc1c(Cl)cc(/C=N/NC(N)=S)cc1OCC	?	14.1µM	10.3µM	?	i	?
Cc1ccc(-n2ncc3c(NNC(=O)c4cccs4)ncnc32)cc1	i	1.3µM	i	i	i	10µM
CSc1ccc(CC2C(=O)Nc3ccccc32)cc1 (stereo unspecified)	nt	nt	21µM	?	nt	nt
CS(=O)(=O)Oc1ccc2c(c1)O/C(=C\c1cccnc1)C2=O	?	i	i	i	nt	i
Cc1cc(C)c2c(n1)nn1c(NCCCn3ccnc3)cc(C)nc21	i	i	nt	nt	nt	i
CCOc1ccc(-c2nnc(NC(=O)Cc3ccc(OC)cc3)o2)cc1	i	1.8µM	i	i	i	4.5µM
N#Cc1c2c(c(N3CCN(c4ccccn4)CC3)n3c1nc1ccccc13)CCC2	i	?	nt	nt	nt	i
